Most compounds without a hit are left out; they make up all but 3.5% or so of the library.
TEAD-YAP block: TEAD-YAP interaction inhibition | inhibition, % at 9.12 µM | AID 1259422 | actives 1.4% (n = 640,000) | HEK-TIYL cells, TEAD-Gal4/YAP UAS-luciferase luminescence; in the data active = inhibition above about 32%
FBW7 act: human FBW7 E3 ligase activation, primary screen; Q969H0; AlphaScreen FBW7–phospho-cyclin E peptide binding, activator screen; normalized activity (activation), % at 26.1 µM; actives 0.13% (n = 650,000); AID 1259310; in the data active = normalized activity above about 1.9%;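 also: purified mutant Fbw7 with reduced substrate affinity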
MITF primary: human MITF inhibition, primary screen | O75030 | actives 0.91% (n = 650,000) | AID 1259374 | inhibition, % at 2.6 µM | AlphaScreen MITF homodimerization, bead proximity signal; in the data active = inhibition above about 50%
GPR151 ag: activates the human receptor GPR151 | activation, % at 11.2 µM | actives 1% (n = 650,000) | AID 1508602 | PathHunter beta-arrestin GPR151 cells, luminescence; in the data active = activation above about 4.9%
Target sequence (Q8TDV0 whole entry, looked up): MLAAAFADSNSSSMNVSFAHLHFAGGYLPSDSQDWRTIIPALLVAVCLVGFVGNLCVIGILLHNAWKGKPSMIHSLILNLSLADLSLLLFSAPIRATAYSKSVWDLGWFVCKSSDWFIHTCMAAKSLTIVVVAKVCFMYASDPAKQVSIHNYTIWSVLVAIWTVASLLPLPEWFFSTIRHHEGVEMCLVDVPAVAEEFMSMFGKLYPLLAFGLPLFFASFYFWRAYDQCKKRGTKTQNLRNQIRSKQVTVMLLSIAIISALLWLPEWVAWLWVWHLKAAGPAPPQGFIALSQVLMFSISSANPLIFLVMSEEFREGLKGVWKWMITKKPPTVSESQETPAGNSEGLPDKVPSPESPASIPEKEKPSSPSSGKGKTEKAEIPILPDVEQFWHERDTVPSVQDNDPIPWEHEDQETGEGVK
Hits are given with their value; . = inactive; / = not tested or not shown.

SMILES	TEAD-YAP block	FBW7 act	MITF primary	GPR151 ag
O=[N+]([O-])c1cccc(CN2CCCCCC2)c1	.	.	.	.
O=C(NCc1ccco1)c1ccc(N2CC3CC(C2)c2cccc(=O)n2C3)c(NC(=O)c2ccncc2)c1 (stereo unspecified)	45	.	.	.
COc1ccc(NC(c2cccnc2)c2ccc3cccnc3c2O)cc1 (stereo unspecified)	.	.	59	.
COc1cc(CN2CCN(Cc3ccc(Br)cc3)CC2)cc(OC)c1O	.	.	.	.
O=C(c1cccs1)N1CCC(N2CCOCC2)CC1	.	.	.	.
O=C(Nc1nc2ccccc2s1)c1ccccc1O	.	.	.	.
c1ccc2c(Nc3nc(Nc4ccc(N5CCOCC5)cc4)c4ncn(-c5ccsc5)c4n3)nccc2c1	73	.	.	.
COc1ccc(CCNc2nc(Nc3ccc(C(F)(F)F)cc3)nc3nc[nH]c23)cc1	.	.	.	.
COc1cc(OC)cc(C(=O)c2ccc(C(=O)Nc3cc(C(C)C)c(O)cc3C)cc2)c1	47	.	.	.
COc1cccc(C=Nc2cnn(C)c2C(N)=O)c1O	.	3.6	.	.
CCCCc1ccc(C(=O)Nc2cc3ccccc3oc2=O)cc1	55	.	.	.
Cc1ccc(S(=O)(=O)NCCNS(=O)(=O)c2ccccc2[N+](=O)[O-])c([N+](=O)[O-])c1	.	.	.	.
N#CC1=C(N)OC2=C(C(=O)CCC2)C1c1cccc(I)c1 (stereo unspecified)	.	.	.	.
CC(=O)Nc1ccc(Nc2nc(Nc3ccc(N4CCOCC4)cc3)ncc2C)cc1	.	.	.	.
Cc1nnc2sc(SCc3ccc([N+](=O)[O-])cc3)nn2c1=O	.	.	.	.
CC(C)C(NS(=O)(=O)c1cccc2nsnc12)C(=O)NCc1ccc(F)cc1 (stereo unspecified)	.	.	.	.
CCOC(=O)c1ccc(NC(=O)c2ccc(C)cc2Cl)cc1	.	.	.	.
C=CCn1cc(/C=c2\sc3n(c2=O)C(c2ccc(Cl)cc2)C(C(=O)OCC)=C(C)N=3)c2ccccc21 (stereo unspecified)	.	.	.	.
COc1ccc2c(c1)CC(C(=O)Nc1ccc(-c3cn[nH]c3)cc1OCCC(C)C)CO2 (stereo unspecified)	.	.	.	.
N#Cc1ccc(-c2cnc3ccc(NCCc4cccnc4)nn23)cc1	34	.	.	.
CCOC(=O)Cn1cc(/C=C2/C(=O)N(c3cccc(C(=O)O)c3)N=C2C)c2ccccc21	.	.	51	.
O=C(Nc1ccc2[nH]ncc2c1)[C@H]1CCCN1C(=O)[C@H](O)c1cccc(Cl)c1	.	.	.	.
Nc1nc(Nc2ccccc2)nc2c1ncn2-c1ccsc1	37	.	.	.
COc1ccc(-n2c(/C=C/c3cccc4ccccc34)nc3ccccc3c2=O)c(OC)c1	.	.	.	.
COc1cc(/C=C2\SC(=Nc3c(C)cccc3C)N(c3ccccc3)C2=O)ccc1OCc1ccc(F)cc1	.	.	.	.
SMILES	TEAD-YAP block	FBW7 act	MITF primary	GPR151 ag
Cc1ccoc1C(=O)N1CCC(Oc2ccc(C(=O)NCCc3ccccc3)cc2)CC1	82.9	.	.	.
Cc1nc2ccc(-c3cnn(-c4cccc(N5CCOCC5)c4)c3)cc2c(=O)n1C	87	.	.	.
CCn1c(=O)cc(SCC(=O)NCc2ccc(F)cc2)c2ccccc21	45.1	.	.	.
CC(=O)c1cccc(NC(=O)CSc2ccc(-c3ccccn3)nn2)c1	.	.	.	.
CC(C)(C)c1ccc(OCC(=O)Nc2nccs2)c(Br)c1	91	.	.	.
COc1ccc(C(=O)NC(=S)Nc2ccc(C(=O)O)cc2)cc1[N+](=O)[O-]	.	.	.	.
Cc1csc(NC(=O)CN2CCC(c3ccncc3)CC2)n1	45	.	.	.
CC1=NOC(=O)/C1=C\c1ccc(-c2ccc(Cl)c(C(=O)O)c2)o1	.	.	.	.
CCOC(=O)CNc1ncnc2scc(-c3ccccc3)c12	35	.	.	.
CCOC(=O)/C(C#N)=N\Nc1ccccc1OC	.	.	.	.
COC(=O)c1ccc(Nc2cc(C)nc3c(C)cc(C)cc23)cc1	49	.	.	.
CCOc1ccccc1CNCc1c(C(=O)O)n(Cc2cccc(F)c2)c2ccccc12	.	.	.	.
COc1cc(/C=C2/N=C(c3ccc(Cl)cc3)OC2=O)cc(Br)c1OC(C)=O	.	.	.	.
CCN(CC)C(=O)C1CCCN(c2nccc(NCc3cccc(C(F)(F)F)c3)n2)C1 (stereo unspecified)	.	.	.	.
COc1cccc(C2(O)CSC3=C(C#N)C(c4cccc(Cl)c4)CC(=O)N32)c1 (stereo unspecified)	67	.	.	.
COc1ccc2c(=O)c(-c3ccc(O)cc3)coc2c1	80.8	.	.	.
CC(C)(C)CN1CCNC(=O)C1CC(=O)N1CCC(Oc2cccc(F)c2)CC1 (stereo unspecified)	.	.	.	.
O=C(/C=C/Nc1ccc(F)cc1F)c1ccco1	64	.	.	.
Cc1ccc2nc(COn3nnc4ccc(C(F)(F)F)cc43)cc(=O)n2c1	.	.	.	.
O=C(O)CCc1ccc(-c2ccc(Br)cc2)o1	.	.	56	.
COCCCN1C(=O)/C(=C\c2ccc(OC)c(OC)c2)C(C(=O)OC)=C1C	.	.	.	.
Cc1nc(NCc2ccccn2)c2cc(C)sc2n1	.	.	.	.
Cc1ccccc1OCCCn1cc(C=C2C(=O)N(C)C(=O)N(C)C2=O)c2ccccc21	34	.	.	.
O=C(Cc1ccc(Br)cc1)N1CCC(c2nc3ccncc3c(=O)[nH]2)C1 (stereo unspecified)	.	2.3	.	.
COc1nc(NCC(C)C)nc(Oc2ccc(=O)n(-c3ccccc3)n2)n1	.	2.4	.	.
SMILES	TEAD-YAP block	FBW7 act	MITF primary	GPR151 ag
COc1ccccc1OCC(=O)Nc1ccccc1C(=O)NC(C)C	.	.	.	.
CN(C)CCNC(=O)Nc1ccccc1	.	.	.	.
N#Cc1ccsc1NC(=O)/C=C/c1ccccc1	63.5	.	.	.
CC1=C(C(=O)N2CCC(CCC(=O)N(C)Cc3ccccc3)CC2)OCCO1	.	.	.	.
Cc1cnc(Nc2ccc3ncccc3c2)nc1Nc1ccc2c(c1)OCO2	44.3	.	.	.
CCOCCn1cnc2sc(C(=O)Nc3cnc4ccccc4c3)c(C)c2c1=O	79	.	.	.
CCC(Sc1nc(Nc2ccc(F)c(F)c2)c2ccccc2n1)C(=O)NCCCOC (stereo unspecified)	.	.	.	.
COc1ccc(CN2CCN(Cc3ccc(OC)cc3F)C(CCO)C2)cc1 (stereo unspecified)	.	.	.	.
CCSCCOC(=O)C1=C(C)NC2=C(C(=O)CC(c3ccccc3)C2)C1c1ccc(Br)cc1 (stereo unspecified)	.	.	.	.
COc1ccccc1CNc1cc(C)ccc1OC	.	.	61.8	.
CCOc1ccccc1C(=O)Nc1ccccc1C(=O)OC	53.4	.	.	.
Cc1nnc(SCC(=O)O)n1/N=C/c1ccc2c(c1)OCO2	.	.	.	.
CCn1c2ccccc2c2cc(CN3CCN(C(=O)c4c(OC)cccc4OC)CC3)ccc21	.	.	.	.
Cc1ccc2oc(-c3ccc(N)cc3O)nc2c1	41	.	.	.
COc1ccc(-c2nc3ccccc3c(=O)n2OC(=O)c2ccc(C(C)(C)C)cc2)cc1OC	.	.	.	.
